High-throughput results: PubChem, National Center for Advancing Translational Sciences (NCATS)
Shown are actives, neighbours in structure and some others; about 5.3% of the full set was active somewhere.
Tau FP inhib = inhibitors of human tau fibril formation | K18 P301L tau heparin fibrillization, Alexa594 FP, 6 h | actives 0.39% (n = 280,000) | Potency, µM (titrated, usually from 57.7 µM), actives largely listed as inhibitors; note: nearly all actives have a fitted effect of over 55% in size
Target sequence (P10636 561-689 P618L limits assumed): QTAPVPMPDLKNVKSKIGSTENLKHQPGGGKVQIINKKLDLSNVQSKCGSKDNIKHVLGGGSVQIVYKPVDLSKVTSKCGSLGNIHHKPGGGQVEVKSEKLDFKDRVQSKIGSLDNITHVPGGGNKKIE
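FP of Alexa 594-tau after heparin (20 uM) induction. Substrate: human K18 P301L, 15 uM unlabeled, 0.24 uM labeled. Buffer 100 mM sodium acetate pH 7. 6 hr, 37 C.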
Tau fluor cs = counter-screen for tau fibril formation inhibitors. actives 0.93% (n = 280,000). tau K18 P301L Alexa594 fluorescence, heparin fibrillization. AID 1463. Potency, µM (series often up to 57.7 µM); note: nearly all actives have a fitted effect of over 55% in size
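Human K18 P301L tau (15 uM unlabeled plus 0.24 uM Alexa 594-labeled, final) in 100 mM sodium acetate pH 7 was mixed with compound and 20 uM heparin and incubated 6 hr at 37 C.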
KDM4E inh = blocks human JMJD2E demethylase activity; Potency, µM (titrated, usually from 57.1 µM), actives largely listed as inhibitors; actives 1.6% (n = 230,000); B2RXH2; JMJD2E catalytic domain, FDH-coupled NADH fluorescence (FDH is formaldehyde dehydrogenase); note: nearly all actives have a fitted effect of over 50% in size
Target sequence (B2RXH2 1-337 limits assumed): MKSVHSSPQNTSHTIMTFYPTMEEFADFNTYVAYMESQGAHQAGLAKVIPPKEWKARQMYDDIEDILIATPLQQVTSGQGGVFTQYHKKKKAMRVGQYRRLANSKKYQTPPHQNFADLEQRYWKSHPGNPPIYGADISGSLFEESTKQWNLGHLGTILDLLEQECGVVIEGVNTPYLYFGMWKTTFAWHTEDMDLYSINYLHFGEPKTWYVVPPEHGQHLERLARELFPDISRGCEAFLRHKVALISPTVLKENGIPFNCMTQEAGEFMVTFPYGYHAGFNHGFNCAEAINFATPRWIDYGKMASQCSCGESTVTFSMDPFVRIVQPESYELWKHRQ
Sfp inh = blocks B. subtilis Sfp PPTase activity | Q9F4F7 | Biochemical Sfp PPTase activity, qHTS | Potency, µM, actives largely listed as inhibitors | actives 3.5% (n = 310,000) | AID 1490;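 note: the enzyme is Sfp with the accession as filed and its product quenches rhodamine fluorescence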
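Fluorescence-quenching assay with 15 nM Sfp, 5 uM rhodamine-CoA and 12.5 uM BHQ-2-labelled ybbR peptide in pH 7.6 Hepes/MgCl2 buffer. Enzyme was pre-incubated with compound for 15 min at room temperature. Rate was taken from the 30-min fluorescence change (525/598 nm).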
Tau fibril ThT = inhibitors of human tau fibril formation, thioflavin T binding; AID 1460; Potency, µM (series often up to 57.4 µM), actives largely listed as inhibitors; P10636; actives 2.1% (n = 270,000); recombinant tau K18 P301L, heparin-induced fibrillization, ThT fluorescence; note: nearly all actives have a fitted effect of over 55% in size
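Fibril formation assay: tau K18 P301L at 15 uM with trace Alexa 594 label, heparin inducer 20 uM, pH 7 sodium acetate buffer, 37 C for 6 hr; endpoint ThT signal.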
Coupling enz = counter-screen for Giardia aldolase inhibitors: coupling enzyme system | actives 0.67% (n = 290,000) | coupling enzyme system counterscreen, AmpLite Red fluorescence | activity change, negative = inhibition, % at 58.2 µM, hits read low; in the data active = activity change below about -30%
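Fluorescence at 525 nm excitation and 598 nm emission measured inhibition of the coupled detection system without aldolase. Compounds (at 57.5 uM final) were preincubated 10 min at room temperature with coupling enzyme reagent before a 20 min substrate/AmpLite Red step.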
Numbers stand for hits; – = inactive; ? = inconclusive; · = not tested or not shown; ! = not active in a repeat; [ ] = remark or other dose. Unless noted, calls come from the whole dose curve; as a rule, active = well fitted curve in the direction sought with a large enough effect; inconclusive = small, poorly fitted or top-dose-only effect, or another doubt; inactive = no such curve, though single readings can be large; an effect the other way counts as inactive or inconclusive.

SMILES | Tau FP inhib | Tau fluor cs | KDM4E inh | Sfp inh | Tau fibril ThT | Coupling enz
O=C(Nc1ccc(Cl)cc1)c1ccc(-n2cnnc2)cc1 | – | – | · | · | – | ·
O=S(=O)(c1ccc2ccccc2c1)N1CCN(Cc2ccccn2)CC1 | – | – | – | 70.8µM | – | –
COc1ccc(/C=C\c2onc(C)c2S(=O)(=O)N2CCC(C(=O)Nc3ccccc3OC)CC2)cc1 | – | ? | · | · | – | ·
CC(=O)/C(=N\Nc1ccccc1)Sc1nncn1C | – | – | – | 20µM | – | –
Cc1c(N=NC2=C(O)CCCC2=O)c(=O)n(-c2ccccc2)n1C | ? | – | – | 14µM | 14µM | –
Cc1oc(C)c2c(=O)ccc3c(c12)OC(N)=C(C#N)C3c1ccc(F)cc1 (centres undefined) | ? | ? | ? | ? | 25.1µM | -42.6
COC(=O)CCC(=O)OC1(C)C(=O)C2=CN(CC(C)C)C(c3ccc(OC)cc3)=CC2=C(Br)C1=O (centres undefined) | 8.9µM! | –[11.6 µM] | ? | ? | 10µM! | -40!
CC(C)(C)c1cc(/C=C(\C#N)C(N)=S)cc(C(C)(C)C)c1O | – | ? | ? | – | ? | ·
Cc1ccc(NC(=S)NC(=O)/C=C/c2ccco2)c(O)c1 | – | – | – | ? | ? | –
Cc1ccccc1NCC(=O)c1ccc(Br)cc1 | – | – | ? | 44.7µM | ? | –
CC(=O)Nc1ccc(S(=O)(=O)N2CCc3nc(-c4ccccc4)c4c(c3C2)CO[C@@H](C)C4)cc1 | –[11.6 µM] | –[11.6 µM] | –[11.4 µM] | – | –[11.5 µM] | –
COc1ccc(NS(=O)(=O)c2cccc(C(=O)N/N=C/c3ccc4c(c3)OCCO4)c2)cc1 | – | – | – | 16µM | – | –
C=CCN1CCN(C(=O)CCc2ccccc2)CC1 | · | · | · | – | · | –
CCc1c(C)nc2cc(-c3ccc(OC)c(OC)c3)nn2c1NCC1CC1 | – | – | – | 22µM | – | –
Cc1nn(C(=O)c2ccccc2F)c(C)c1S(=O)(=O)N1CCOCC1 | – | – | · | · | ? | ·
C[C@H](O)CON1C(=O)c2ccccc2C1=O | – | – | – | – | – | –
O=C(NCC1CC1)Nc1cccs1 | – | – | – | 45µM | – | –
OCC1=C[C@@H](O)[C@@H]2C=CO[C@@H](OC3O[C@H](CO)[C@@H](O)[C@H](O)[C@H]3O)[C@H]12 (some centres undefined) | · | · | · | – | · | –
O=[N+]([O-])c1cccc2cn[nH]c12 | – | – | – | – | – | –
Cc1sc2nc(C(C)Sc3n[nH]c(N)n3)[nH]c(=O)c2c1C (centres undefined) | – | – | ? | 56.2µM | ? | –
CCSc1nc2n(n1)C(c1ccc(CC)cc1)C(C(=O)Nc1ccccc1OC)=C(C)N2 (centres undefined) | ? | – | · | · | – | ·
COc1ccc(OC)c(NC(=O)c2cc3c(s2)-c2ccccc2SC3)c1 | – | ? | · | · | ? | ·
COc1ccc(-n2c(=O)c3c4c(sc3n(Cc3ccc(C(C)(C)C)cc3)c2=O)CCC4)c(OC)c1 | – | – | · | · | – | ·
Cc1ccc2c(c1)/C(=C/c1ccco1)C(=O)N2 | – | – | – | ? | 11.2µM | –
Cc1cccc[n+]1CC(=O)Nc1ccc([N+](=O)[O-])cc1 | · | · | · | – | · | –
SMILES | Tau FP inhib | Tau fluor cs | KDM4E inh | Sfp inh | Tau fibril ThT | Coupling enz
CCC(=O)NNc1ncnc2ccccc12 | – | – | – | – | – | –
CCOc1cc(/C=C(/C#N)c2nc3ccccc3[nH]2)ccc1Oc1ccc([N+](=O)[O-])cn1 | ? | ? | ? | – | – | –
COC(=O)C1=C(C(=O)OC)C(c2cc(Br)ccc2O)c2sc(=O)[nH]c2S1 (centres undefined) | – | ? | – | 20µM | 28µM | –
CC1=NN(c2ccc(C)c(C)c2)C(=O)/C1=C\C=C\c1ccc([N+](=O)[O-])o1 | ? | ? | – | – | 25µM | –
CCOc1ccc2nc3sc(C(=O)N4CCOCC4)c(N)c3cc2c1 | ? | ? | – | 32µM | 7.1µM | –
O=C(N/N=C/c1ccc([N+](=O)[O-])o1)C(O)c1ccccc1 (centres undefined) | – | – | – | – | · | –
COc1cccc(Nc2nc(-c3sc(C)nc3C)cs2)c1 | · | · | · | – | · | –
O=[N+]([O-])c1cccc2c[nH]nc12 | – | – | 35.5µM | – | ? | –
COc1cccc(CNC(=O)C2(c3cccs3)CCOCC2)c1 | – | – | · | · | – | ·
C[C@H](CCC(=O)NCC(=O)O)C1CC[C@H]2[C@H]3C(C[C@H](O)[C@]12C)[C@@]1(C)CC[C@@H](O)C[C@H]1C[C@H]3O (some centres undefined) | – | – | · | – | – | ·
CCCCCC[N+](C)(C)CCSSCC[N+](C)(C)CCCCCC | ? | – | – | – | 7.1µM | –
Cc1ccccc1N1C(S)=C(C#N)C(=O)NC12CCCCC2 | – | – | – | 14µM | – | –
COc1ccc(CNC(=O)Nc2cccs2)cc1OC | – | – | – | 25µM | – | –
CN(C)c1ccc(/C=C2\CCC/C(=C\c3ccccc3)C2=O)cc1 | – | ? | – | ? | 2µM | –
CCc1cc2c(nc1CC)CCN(CC/C(C)=N/OC[C@H]1O[C@H](c3ccccc3)C=C[C@@H]1Oc1ccc(OC)cc1)C2 | –[11.6 µM] | –[11.6 µM] | 35µM | – | ? | –
COc1ccc(-c2nc3cnc(N4CCOCC4)nc3n(Cc3cccs3)c2=O)cc1 | · | · | · | – | · | –
COc1ccc(OC)c(NC(=O)C2C3CCC(C3=C(C)C)C2C(=O)O)c1 (centres undefined) | – | – | – | 39.8µM | – | –
CC(=O)Nc1cccc(C(=O)/C=C/c2ccc(/C=C/C(=O)c3cccc(NC(C)=O)c3)cc2)c1 | – | ? | – | – | ? | –
CCc1cc2c3c(c1)C1(C(=O)N3C(C)(C)C=C2C)C(C#N)=C(N)Oc2[nH]c(=O)[nH]c(=O)c21 (centres undefined) | ? | ? | – | – | 14µM | –
CC(=O)OCC(NC(=O)C(COCc1ccccc1)NC(=O)OC(C)(C)C)C1OC(n2cc(F)c(=O)[nH]c2=O)C(OC(C)=O)C1OC(C)=O (centres undefined) | · | · | · | – | · | –
COc1cccc(N2CCN(c3c4c(nc5nncn35)CCC4)CC2)c1 | – | – | · | · | – | ·
CCN1C(=O)/C(=C\N(C)C)c2ccccc21 | – | – | – | – | – | –
CN1C(=O)CC(Nc2cccc3cccc(N)c23)C1=O (centres undefined) | ? | ? | ? | – | ? | -41
N=C(N)SCP(=O)(c1ccccc1)c1ccccc1 | ? | – | – | – | ? | –
O=C(O)CNC(=O)c1ccccc1I | · | · | · | – | · | –
COc1ccccc1/C=C/c1nc(C#N)c(N2CCN(C)CC2)o1 | – | – | · | · | ? | ·
Cc1ccc(N=Nc2cc(C)ccc2O)c(C)c1 | · | · | · | – | · | –
COc1ccc2c(c1OC)C(=O)N1c3ccccc3N=C(c3ccc([N+](=O)[O-])cc3)CC21 (centres undefined) | ? | – | – | 20µM | 20µM | –
COc1ccc(NC(=S)N(Cc2ccc(Cl)cc2)Cc2ccc(C(=O)O)cc2)cc1Cl | – | – | – | 50µM | – | –
O=C(O)CN1C(=O)/C(=C/c2ccsc2)SC1=S | – | – | – | ? | – | –
